Compound activity as filed in PubChem.
A selection: hits, their analogues and other compounds. The true share with any hit is near 1.2%.
eLon inh: inhibits E. coli Lon protease; P0A9M0; purified E. coli Lon protease, fluorescence polarization; inhibition, % at 7.94 µM; 360,000 compounds, 0.42% hits; in the data active = inhibition above about 13%, passing the limit was not always enough;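 also: 0% = enzyme with probe and DMSO and 100% = no enzyme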
LANA DNA inh: KSHV C-LANA DNA binding inhibition; 340,000 compounds, 0.078% hits; MBP-C-LANA/FAM-LBS DNA binding, fluorescence polarization; inhibition, % at 9 µM; AID 504423;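 active = highest replicate inhibition at or above 60% at 9 µM, even if other replicates fall short; inactive = all replicates below 60% inhibition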;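 also: 0% = neutral control wells and 100% = 4 µM acridine orange control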
BCLXL inh: inhibitors of human Bcl-xL | GST-Bcl-xL / FITC-Bim BH3 peptide fluorescence polarization | inhibition, % at 10.9 µM | 320,000 compounds, 0.7% hits | AID 2129;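 active = inhibition above the mean of all tested compounds plus 3 SD, cutoff set per campaign, cut at about 30% in these data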;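 also: 0% = DMSO wells and 100% = unlabeled Bim-BH3 peptide competitor; inhibitors lower millipolarization by displacing the labeled peptide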
Target sequence (Q07817 whole entry, looked up): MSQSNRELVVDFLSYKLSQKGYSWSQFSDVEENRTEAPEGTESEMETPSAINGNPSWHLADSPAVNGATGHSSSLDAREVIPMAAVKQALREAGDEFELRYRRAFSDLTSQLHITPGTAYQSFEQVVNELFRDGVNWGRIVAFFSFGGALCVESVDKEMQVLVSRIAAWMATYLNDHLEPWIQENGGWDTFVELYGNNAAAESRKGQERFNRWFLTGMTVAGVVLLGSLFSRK
GLD-1 TGE inh: GLD-1-TGE RNA interaction inhibition (C. elegans); Q17339; purified GLD-1 + fluorescein TGE RNA, fluorescence polarization; inhibition, % at 5.96 µM; 320,000 compounds, 0.44% hits; AID 2280;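 active = percent inhibition above a per-plate cutoff, the plate mean of test compounds plus 3 SD, cut at about 30% in these data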;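 also: 0% = DMSO wells with GLD-1 and probe and 100% = wells lacking GLD-1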
MEX-5 binding: C. elegans MEX-5 TCR-2 RNA binding activity | Q9XUB2 | MEX-5/FITC-TCR2 RNA binding, fluorescence polarization; active compounds read low | activity score (negative = inhibition of binding), % at 10 µM | 300,000 compounds, 0.38% hits | AID 1832;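 active = inhibition past about -25% in most replicates, and total fluorescence under double the plate's negative control median, limit read from the data; inconclusive = replicates evenly split on the limit, or fluorescence at least double controls; inactive = too little inhibition in most replicates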;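 also: 0% = DMSO and -100% = 5 µM competing unlabeled TCR2 RNA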
Target sequence (Q9XUB2 whole entry, looked up): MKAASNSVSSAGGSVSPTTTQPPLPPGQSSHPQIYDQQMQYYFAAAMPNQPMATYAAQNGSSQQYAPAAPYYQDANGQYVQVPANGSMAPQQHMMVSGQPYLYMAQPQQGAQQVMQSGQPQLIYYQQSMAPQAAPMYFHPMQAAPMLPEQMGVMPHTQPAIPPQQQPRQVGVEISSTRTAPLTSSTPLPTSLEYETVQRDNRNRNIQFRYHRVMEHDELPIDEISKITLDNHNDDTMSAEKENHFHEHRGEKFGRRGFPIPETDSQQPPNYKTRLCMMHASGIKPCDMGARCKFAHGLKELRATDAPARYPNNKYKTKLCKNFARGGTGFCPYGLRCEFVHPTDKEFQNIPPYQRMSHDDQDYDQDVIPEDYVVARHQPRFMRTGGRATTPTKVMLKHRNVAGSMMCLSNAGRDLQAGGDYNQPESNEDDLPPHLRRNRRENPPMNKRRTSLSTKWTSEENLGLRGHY
Keap1-Nrf2 PPI: Keap1-Nrf2 (human) interaction inhibition; inhibition, % at 9.4 µM; Keap1 Kelch-Nrf2 peptide fluorescence polarization, 1536-well; AID 504523; 340,000 compounds, 0.15% hits; in the data active = inhibition above about 12%; inconclusive = no clear call, values can overlap the other calls; inactive = below about 7.3%;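 also: human Keap1 Kelch domain with fluorescein labeled Nrf2 9mer peptide probe; 0% = neutral control wells and 100% = peptide positive control; higher means more block of Keap1 binding to Nrf2 peptide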
Keap1 Kelch bind: Keap1 (human) Kelch domain binding; max delta Tm, degrees C; shares compounds with Keap1-Nrf2 PPI; Keap1 Kelch thermal shift, delta Tm; active compounds read high; 400 compounds, 8% hits; in the data active = max delta Tm above about 0.48 degrees C
Sypro dye melt: counter-screen for Keap1 thermal shift hits: dye-only artifacts; Sypro Orange dye-only thermal melt, no protein, delta Tm; top dose 26 µM; 140 tested, under 10 active; shares compounds with Keap1-Nrf2 PPI; delta Tm, degrees C (test concentration not listed);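 active = at highest dose tested, delta Tm positive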
Starred values were filed as active, the others as inactive; i = inactive; u = inconclusive; x = no result shown; ! = a repeat was not active.

SMILES	eLon inh	LANA DNA inh	BCLXL inh	GLD-1 TGE inh	MEX-5 binding	Keap1-Nrf2 PPI	Keap1 Kelch bind	others
CC(C)Cn1c(N)c(C(=O)CSc2nnc(-c3ccco3)n2C)c(=O)n(C)c1=O	-6	x	5	7	x	68*	0.03
O=C(COC(=O)c1cccnc1Cl)Nc1ccc(N2CCCCC2)cc1	-16	x	-7	7	x	43*	-0.12	Sypro dye melt=-27
CN1CC=C2C(C#N)=C(N)C(C#N)(C#N)[C@H](c3cccs3)[C@H]2C1	109*	57	112*	79*	-68*	26*	-0.02	Sypro dye melt=-28
CCOC(=O)N1CCC(Nc2cc(C)nc3c(-c4ccccc4OC)c(C)nn23)CC1	-17	2	2	3	-1	5	x
COCCCn1c(=NC(=O)c2ccccc2)c(C#N)cc2c(=O)n3cccc(C)c3nc21	84*	5	181*	127*	u	14*	0.04
COc1cccc(C(=O)Nc2ccc(Oc3cccc(C(F)(F)F)c3)nc2)c1	3	0	7	0	-1	-2	x
N#C/C(=C\c1ccc[nH]1)C(=O)N1CCCCC1	2	x	1	-1	-1	58*	-0.17
COc1ccc(N2CCN(C(=O)COC(=O)Cc3cccc(OC)c3)CC2)cc1	1	2	1	8	3	5	x
C=CCn1c(Sc2ncc([N+](=O)[O-])s2)n[nH]c1=O	5	2	-4	2	-5	19*	-0.09	Sypro dye melt=-28
CCCCc1nc(NCCNC(=O)c2ccco2)c(C#N)c2c1CSC(C)(C)C2	x	x	19	8	x	x	x
O=C(CCCCCCCC(=O)c1ccccc1)c1ccccc1	-10	0	-9	1	1	-2	x
O=C(NNc1cc(Cl)ccc1Cl)c1cccs1	-5	14	1	0	1	31*	-0.11
COc1ccccc1N1CCN(C2=Nc3cccc4cccc2c34)CC1	-12	2	3	8	-8	-3	x
O=C(NNC(=O)C1CCC1)c1ccc(Br)cc1	-1	0	0	3	0	0	x
CCN(CC)c1ccc2cc(-c3nnc(-c4ccccc4)o3)c(=O)oc2c1	-434	10	-6	-140	u	-42	x
Cc1ccccc1-c1cc2nc(OCC3CCCO3)n(C)c(=O)c2s1 (stereo not given)	0	x	x	x	x	x	x
O=c1cc(-c2ccccc2)oc2cc(O)c(O)c(O)c12	-1	4	x	-1	x	-1	x
CCn1nnnc1SCC(=O)N(C)C1CCS(=O)(=O)C1 (stereo not given)	8	15	-5	9	x	37*	-0.13
Cc1ccc[n+](-c2[nH]c(=O)sc2/C=N/N=C(\[O-])CCn2c3ccccc3c3ccccc32)c1	9	4	14	12	1	-3	x
COc1nc(=O)n(C2C=CC(=O)O2)cc1F (stereo not given)	-13	x	x	x	x	x	x
Cc1onc(-c2c(F)cccc2Cl)c1C(=O)NCc1ccccc1	-1	-1	4	10	-3	0	x
Cc1cccc(Oc2ccc3c(c2)cc(C(=O)O)n3C)c1	7	-1	2	6	-2	-3	x
CN1CCC2(CC1)C1CN(C)CC=C1C(C#N)=C(N)C2(C#N)C#N (stereo not given)	0	40	120*	20	u	14*!	-0.14
O=C(O)c1cc(N2C(=O)C=CC2=O)cc(N2C(=O)C=CC2=O)c1	5	98*	x	x	x	33*	0.27	Sypro dye melt=-27
C=CC[C@@H](CC(=O)OC(C)(C)C)C(=O)OC[C@@H]1CCCN1C(=O)[C@@H](CC=C)CC(=O)N(CCO)Cc1ccccc1	4	0	x	-1	x	5	x
SMILES	eLon inh	LANA DNA inh	BCLXL inh	GLD-1 TGE inh	MEX-5 binding	Keap1-Nrf2 PPI	Keap1 Kelch bind	others
Clc1ccc(-c2noc(CN3CCOCC3)n2)cc1	9	x	7	-1	-1	68*	-0.18	Sypro dye melt=-22
O=C(c1ccccc1)c1ccc(O)cc1O	-10	103*	134*	79*	u	59*	-0.15
CCC(=O)N1CCC1(C)C(=O)Nc1ccc(C)c(C)c1 (stereo not given)	-13	x	x	x	x	x	x
CCn1cc([N+](=O)[O-])c(C(=O)Nc2ccn(C34CC5CC(CC(C5)C3)C4)n2)n1	8	2	2	5	3	-2	x
CCN(CC)c1ccc(/C=N/NC(=O)c2c(Cl)cnn2C)c(O)c1	9	-2	4	-4	1	22*	-0.15
CC(=O)C1C(c2ccc(F)cc2)c2c(noc2C)CC1(C)O (stereo not given)	-5	26	1	4	-4	50*	-0.15
Cc1ccc(S(=O)(=O)Nc2cccc(S(=O)(=O)Nc3ccccc3C(=O)O)c2)c(C)c1	5	0	x	8	x	16*	1.1*
COC(=O)c1ccc(OC(=O)CN2C(=O)c3ccccc3C2=O)cc1	-2	25	10	5	-1	57*	-0.1
O=c1[nH]c2cc(C(F)(F)F)ccc2n1-c1cc(C(F)(F)F)ccc1O	1	-4	3	-5	x	15*	0.03
CC(C)CN(C(=O)COC(=O)c1ccccc1SCC(=O)N1CCCC1)C1CCS(=O)(=O)C1 (stereo not given)	16	2	x	x	x	-4	x
CCOC(=O)Nc1ccc(Cc2ccncc2)cc1	1	-1	-2	2	1	-2	x
O=C(CSC1=NNC(c2ccccn2)S1)Nc1cccc(Cl)c1 (stereo not given)	-6	12	10	3	0	19*	-0.17
O=C(N/N=C/c1sc(N2CCOCC2)nc1-c1ccccc1)c1ccccc1F	x	x	2	4	-1	x	x
O=C1C(=Cc2ccco2)CCC1=Cc1ccco1	8	116*	x	x	x	20*	0.86*
O=C(NNS(=O)(=O)c1ccc(F)cc1)c1ccc(O)cc1	-12	23	6	12	0	43*	-0.17
Oc1[nH]c2ccccc2c1N=Nc1ccccc1F	i	41	-108	-143	u	21*	-0.1
COc1ccc(-n2nnnc2SCC(=O)N(C)C2CCS(=O)(=O)C2)cc1 (stereo not given)	-4	2	x	3	x	-7	x
Cn1c(=O)c2c(-c3ccccc3)n(-c3cc([N+](=O)[O-])ccc3O)cc2n(C)c1=O	-3	x	x	x	x	x	x
COC(=O)CCCC1=CC2=CC(=O)C(C)(OC(=O)c3cccs3)C(=O)C2=CN1c1ccc(OC)cc1 (stereo not given)	8	0	15	1	0	2	x
CC1=CC(=C2N=C(c3ccccc3)OC2=O)C=C(C)O1	39*	1	11	2	-35*	17*	-0.13
